From PubChem BioAssay
Active and inactive are the calls of the source. Unless noted, no rule for the calls is given here.

Legend:
[1] = compound effects on lung adenocarcinoma cell viability – A549, calcein-AM fluorescence, 48 h, basal, profiling panel (AID 1162); settings: higher = more signal; also: test concentration not given here
[2] = compound effects on differentiated 3T3-L1 adipocyte viability – cell-based, 3T3-L1 adipocytes, calcein-AM fluorescence, 48 h, basal, profiling panel (AID 1163); settings: 3T3-L1 adipocytes viability, higher = more signal; also: test concentration not given here
[3] = compound effects on hepatocellular carcinoma cell viability – HepG2, calcein-AM fluorescence, 48 h, basal, profiling panel (AID 1164); settings: higher = more signal; also: test concentration not given here
[4] = compound effects on multiple myeloma cell viability – MM1S, calcein-AM fluorescence, 48 h, basal, profiling panel (AID 1165); settings: higher = more signal;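 also: viability of MM1S multiple myeloma cells under basal unstimulated conditions; test concentration not given here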
[5] = calcein-AM signal in unstimulated myeloma cells – cell-based, calcein-AM fluorescence, 48 h, PK04 Diversity Set, profiling panel (AID 1166); settings: RPMI8226 myeloma viability, higher = more signal;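 also: cells grown under basal conditions without added stimulus; test concentration not given here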
[6] = JC-1 mitochondrial signal, unstimulated HepG2 cells – cell-based, JC-1 fluorescence, 24 h, 100 nL compound, profiling panel (AID 1167); settings: HepG2 mitochondrial potential, higher = more signal; also: test concentration not given here
[7] = JC-1 mitochondrial signal, unstimulated adipocytes – cell-based, JC-1 fluorescence, 3T3-L1 adipocytes, 24 h, 100 nL compound, profiling panel (AID 1168); settings: JC-1 mitochondrial fluorescence, higher = more signal, called active from +8 up or from −8 down; also: test concentration not given here
[8] = JC-1 mitochondrial signal, unstimulated myeloma cells – cell-based, JC-1 fluorescence, RPMI8226, 24 h, 100 nL compound, profiling panel (AID 1169); settings: JC-1 mitochondrial potential fluorescence, higher = more signal; also: test concentration not given here
[9] = JC-1 mitochondrial signal, unstimulated MM1S myeloma – cell-based, JC-1 fluorescence, 24 h, 100 nL compound, profiling panel (AID 1170); settings: MM1S mitochondrial potential, higher = more signal; also: test concentration not given here
[10] = resazurin metabolic signal in A549 cells – cell-based, resazurin fluorescence, 24 h, PK04 Diversity Set, profiling panel (AID 1171); settings: A549 viability, higher = more signal, called active from +8 up or from −8 down; also: test concentration not given here
[11] = resazurin metabolic signal in HepG2 cells – cell-based, resazurin fluorescence, 24 h, PK04 Diversity Set, profiling panel (AID 1172); settings: HepG2 viability, higher = more signal; also: test concentration not given here
[12] = budding yeast growth changes without added modifier – OD600, strain BY4716, 24 h, basal condition, primary screen (AID 1173); settings: S. cerevisiae BY4716 growth, OD600, 24 h; higher = more signal, called active from +8 up or from −8 down
[13] = viability profiling in MM1S myeloma cells – cell-based, resazurin fluorescence, basal, 24 h, PK04 Diversity Set, profiling panel (AID 1174); settings: higher = more signal, called active from +8 up or from −8 down; also: test concentration not given here
[14] = target: Dihydroorotate dehydrogenase (quinone), mitochondrial (Plasmodium falciparum (isolate 3D7)) (UniProt Q08210); test: inhibition of P. falciparum DHODH – biochemical, C-terminal His tag, absorbance 600 nm, primary screen (AID 1175); settings: PfDHODH enzyme, DCIP absorbance 600 nm; higher = more signal, called active from +8 up or from −8 down;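 also: recombinant parasite enzyme with a five histidine tag at its C terminus; test concentration not given here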
Chain of Dihydroorotate dehydrogenase (quinone), mitochondrial (Plasmodium falciparum (isolate 3D7)) (Q08210 whole entry, looked up): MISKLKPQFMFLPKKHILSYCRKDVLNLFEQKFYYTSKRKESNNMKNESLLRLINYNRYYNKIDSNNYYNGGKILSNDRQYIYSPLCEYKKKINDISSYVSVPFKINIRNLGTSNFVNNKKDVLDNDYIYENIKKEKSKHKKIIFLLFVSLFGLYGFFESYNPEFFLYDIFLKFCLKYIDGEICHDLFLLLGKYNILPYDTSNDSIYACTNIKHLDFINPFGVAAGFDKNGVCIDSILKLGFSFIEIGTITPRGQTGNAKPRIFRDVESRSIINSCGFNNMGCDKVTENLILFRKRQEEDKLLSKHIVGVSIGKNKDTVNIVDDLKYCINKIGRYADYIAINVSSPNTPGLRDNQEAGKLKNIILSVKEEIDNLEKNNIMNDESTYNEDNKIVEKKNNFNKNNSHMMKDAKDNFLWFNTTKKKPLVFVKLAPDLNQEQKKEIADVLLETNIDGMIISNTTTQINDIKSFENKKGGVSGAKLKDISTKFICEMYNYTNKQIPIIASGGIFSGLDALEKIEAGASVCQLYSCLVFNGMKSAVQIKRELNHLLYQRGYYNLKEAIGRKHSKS

[15] = inhibition of PAO1 biofilm formation – strain PAO1, LB-PBS medium, absorbance 600 nm, primary screen (AID 1176); also: test concentration not given here; settings: P. aeruginosa PAO1 growth/biofilm, A600, 12 h; higher = more signal
[16] = growth modulation of vineyard yeast isolate – strain RM11-1a, OD600, basal, 24 h, primary screen (AID 1177);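 also: cultures grown under basal conditions with no added stressor; test concentration not given here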; settings: S. cerevisiae RM11-1a growth, OD600, 24 h; higher = more signal, called active from +8 up or from −8 down
[17] = growth of efflux-deficient E. coli DRC39 – strain DRC39, OD650, 24 h, E. coli filamentation inducers, primary screen (AID 1178);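 also: growth measured as culture turbidity by optical density at 650 nm; test concentration not given here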; settings: E. coli DRC39 acrAB, higher = more signal, called active from +8 up or from −8 down
[18] = growth of efflux-deficient E. coli DRC39 – strain DRC39, OD650, 48 h, E. coli filamentation inducers, primary screen (AID 1179);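 also: screen aims at cell division blockers that make cells filament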; settings: E. coli DRC39 delta-acrAB growth, higher = more signal, called active from +8 up or from −8 down
[19] = viability profiling in RPMI8226 myeloma cells – cell-based, resazurin fluorescence, basal, 24 h, PK04 Diversity Set, profiling panel (AID 1180); settings: higher = more signal;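 also: RPMI8826 multiple myeloma cell line at 5000 cells per well; test concentration not given here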
[20] = target: E3 ubiquitin-protein ligase XIAP (Homo sapiens) (UniProt P98170); test: small molecules binding XIAP protein – biophysical, small-molecule microarray, fluorescence 635 nm, primary screen (AID 1181); settings: higher = more signal;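 also: score merges 667 nm emission and signal to noise over triplicate slides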
Chain of E3 ubiquitin-protein ligase XIAP (Homo sapiens) (P98170 whole entry, looked up): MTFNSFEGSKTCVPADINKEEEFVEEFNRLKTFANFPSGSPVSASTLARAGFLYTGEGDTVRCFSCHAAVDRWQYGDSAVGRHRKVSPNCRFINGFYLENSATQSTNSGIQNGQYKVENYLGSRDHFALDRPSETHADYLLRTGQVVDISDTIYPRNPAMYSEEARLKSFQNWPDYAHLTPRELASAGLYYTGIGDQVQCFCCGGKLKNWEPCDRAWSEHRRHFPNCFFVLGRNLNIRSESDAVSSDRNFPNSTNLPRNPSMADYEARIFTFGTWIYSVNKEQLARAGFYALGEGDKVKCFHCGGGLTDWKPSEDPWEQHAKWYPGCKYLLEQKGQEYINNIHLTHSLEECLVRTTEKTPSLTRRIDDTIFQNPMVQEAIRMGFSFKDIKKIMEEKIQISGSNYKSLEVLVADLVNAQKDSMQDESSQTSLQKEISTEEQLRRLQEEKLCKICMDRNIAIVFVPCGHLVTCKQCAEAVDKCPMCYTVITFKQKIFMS

SMILES	z-score [1]	z-score [2]	z-score [3]	z-score [4]	z-score [5]	z-score [6]	z-score [7]	z-score [8]	z-score [9]	z-score [10]	z-score [11]	z-score [12]	z-score [13]	composite z-score [14]	z-score [15]	z-score [16]	z-score [17]	z-score [18]	z-score [19]	composite z-score [20]
CCCCC(=C=CC[C@H](O)c1ccc(CO)o1)CCO	-0.231	-0.652	0.115	-0.562	-0.0295	-0.787	-0.848 (inactive)	-0.0527	-0.534	-0.598 (inactive)	-0.585	-0.976 (inactive)	0.0305 (inactive)	-0.776 (inactive)	0.224 (inactive)	0.648 (inactive)	-0.312 (inactive)	-0.409 (inactive)	-0.34	-0.0663
CCCNC(=O)[C@@]1(c2ccc([N+](=O)[O-])cc2)CC(=O)N(C(C)C)[C@@H]1c1ccc(CO)cc1	0.186	0.81	-0.359	0.167	0.11	-0.534	-0.584 (inactive)	0.195	0.892	0.0564 (inactive)	0.0889	-0.324 (inactive)	-0.96 (inactive)	0.0058 (inactive)	0.373 (inactive)	-0.355 (inactive)	0.388 (inactive)	-0.508 (inactive)	0.123	0.0692
CC(C)NC(=O)[C@@H]1c2ccccc2C(=O)N(Cc2ccccc2C(F)(F)F)[C@H]1c1ccc(CO)cc1	-0.385	-0.341	-0.052	-0.321	0.749	0.186	-1.81 (inactive)	0.317	0.0239	2.53 (inactive)	0.994	-0.249 (inactive)	0.711 (inactive)	0.0482 (inactive)	0.441 (inactive)	-0.227 (inactive)	0.296 (inactive)	0.0644 (inactive)	0.616	-0.135
[N-]=[N+]=Nc1ccccc1[C@@H]1OC(c2ccc(OCCCO)cc2)=N[C@]1(Cc1ccccc1)C(=O)NCCN1CCOCC1	-0.975	1.29	-0.876	-2.37	-4.18	0.153	-0.0447 (inactive)	-1.26	-0.469	-0.908 (inactive)	-0.158	-2.57 (inactive)	-1.37 (inactive)	0.417 (inactive)	-0.441 (inactive)	-0.158 (inactive)	0.826 (inactive)	-0.382 (inactive)	-1.73	-0.0663
O=C1C2C=CC(C(O)C3CCCCC3)N(n3cnnc3)C2C(=O)N1Cc1ccccc1 (stereo not given)	-0.916	0.379	-0.611	-0.453	-0.441	-0.37	-2.27 (inactive)	-0.0098	-1.04	0.714 (inactive)	-0.308	0.161 (inactive)	-0.196 (inactive)	-0.016 (inactive)	0.561 (inactive)	-0.618 (inactive)	0.386 (inactive)	1.01 (inactive)	-0.513	-0.0535
COc1ccc(NN2C(C(O)c3ccc(I)cc3)C=CC3C(=O)N(C4CCCCC4)C(=O)C32)cc1 (stereo not given)	-0.302	-0.971	0.181	-1.06	0.295	0.126	0.0889 (inactive)	0.0764	-1.65	1.47 (inactive)	1.59	0.0997 (inactive)	0.28 (inactive)	0.526 (inactive)	0.726 (inactive)	0.475 (inactive)	-0.558 (inactive)	0.725 (inactive)	-0.313	0.144
N#Cc1ccc(C(O)C2C=CC3C(=O)NC(=O)C3N2Nc2ccc(Cl)cc2Cl)cc1 (stereo not given)	-0.918	0.325	-0.726	-0.399	-0.408	-1.35	-1.05 (inactive)	-0.356	0.153	-0.123 (inactive)	-1.53	-14.4 (active)	-1.43 (inactive)	-0.173 (inactive)	1.26 (inactive)	-0.633 (inactive)	-0.48 (inactive)	-0.413 (inactive)	-1.35	0.0856
CN(C)C(=O)[C@@]1(Cc2ccccc2CN=[N+]=[N-])COC(c2ccc(OCCCO)cc2)=N1	-0.113	0.442	0.0407	-3.51	-2.76	1.21	1.1 (inactive)	-1.08	-1.65	0.0714 (inactive)	1.01	-4.86 (inactive)	-1.19 (inactive)	-0.311 (inactive)	-0.732 (inactive)	3.73 (inactive)	1.04 (inactive)	1.58 (inactive)	0.196	0.153
CCCC=C(CCC)[C@@H](NC(=O)OCC(C)C)c1ccc(C(=O)OC)cc1	0.732	-0.196	0.0516	0.753	0.528	-0.345	-1.53 (inactive)	-0.0219	-1.32	0.293 (inactive)	1.78	0.463 (inactive)	0.287 (inactive)	-0.456 (inactive)	0.523 (inactive)	-0.578 (inactive)	0.386 (inactive)	-0.0328 (inactive)	0.754	0.0651
